From PubChem BioAssay (Tox21)
The source made the active and inactive calls. Where a call stands in place of a potency, no number is given. The call rests on the fitted dose curve.
Potency means the concentration at half of the fitted maximal effect.

Test: qHTS assay to identify small molecule agonists of the sonic hedgehog signaling (Shh) pathway (AID 1259368); further: nearly all actives have a fitted effect of over 15% in size
Conditions: NIH/3T3 Gli1-Luc reporter, luciferase, 24 h; series mostly up to 92.4 µM
From the text: National Center for Advancing Translational Sciences [NCATS]
NIH Chemical Genomics Center [NCGC]
U.S. Environmental Protection Agency [EPA]
National Institutes of Environmental Health Sciences [NIEHS]
National Toxicology Program [NTP]
The sonic hedgehog (Shh) pathway is essential for normal embryonic development. Dysregulation of the Shh pathway can cause severe developmental defects in organs. Therefore chemicals that interfere with the pathway are potential developmental toxicants. A cell line designated 3T3Gli1-Luc (DMB/OARSA/CFSAN/FDA, Laurel, MD), a NIH/3T3 derived clone containing stably integrated Gli1-Luc reporter is used to detect chemical interference of the Shh pathway, by changes in the expression of the firefly Luc gene under the control of the Gli1 transcriptional response element. This cell line was used to screen Tox21 libraries for identifying and prioritizing the potential developmental toxicants that interfere Shh pathway.
3T3 Gli1-Luc cells were dispensed at 2,000 per well in 5uL of culture medium into white solid bottom 1536-well plates (Greiner Bio-One, Monroe, NC) using a Multidrop Combi (Thermo Scientific, Waltham, MA) dispenser. The assay plates were incubated at 37 C and 5% CO2 for 4hr, and then 23nL of compounds dissolved in DMSO and positive control were transferred using a Pintool station (Wako, San Diego, CA). The assay plates were incubated at 37C and 5% CO2 for 24hr. For luciferase read, 4uL of Amplite Luciferase reporter gene assay reagent (AAT Bioquest, Inc. Sunnyvale, CA) was added to each well of the assay plates using Flying Reagent Dispenser (FRD, Aurora Discovery, San Diego, CA) and incubated at room temperature for 30min. The luminescence signal was measured using a ViewLux plate reader (Perkin Elmer, Shelton, CT).
With `CCCCCCCCCCC(CO)CCCCCCCC` (stereo not given) the Potency was “inactive”. For `C[C@]12CC[C@@H]3c4ccc(O)cc4CC[C@H]3[C@@H]1CC[C@@H]2O`, the Potency was “inactive”. With `NCCN` the Potency was “inactive”. For `CC(=O)OC(C)C`, the Potency was “inactive”. With `NCCOCCO` the Potency was “inactive”. In the case of `CN(C)/N=N/c1nc[nH]c1C(N)=O`, the Potency was “inactive”. For `Nc1cc([N+](=O)[O-])ccc1C(=O)O`, the Potency was “inactive”. With `CN(Cc1cnc2nc(N)nc(N)c2n1)c1ccc(C(=O)N[C@@H](CCC(=O)O)C(=O)O)cc1` the Potency was “inactive”. For `Cc1ccc(S(=O)(=O)NCl)cc1`, the Potency was “inactive”. With `CC(=O)Oc1ccc(C(c2ccc(OC(C)=O)cc2)c2ccccn2)cc1` the Potency was “inactive”. In the case of `C=C[Si](OCCOC)(OCCOC)OCCOC`, the Potency was “inactive”. For `Nc1ccc2c(c1)C(=O)c1ccccc1C2=O`, the Potency was 0.864 µM (active). For `Nc1cc(Cl)c(N)c(Cl)c1`, the Potency was “inactive”. For `C1COCCN1`, the Potency was “inactive”. With `CC(C)(Oc1ccc(Cl)cc1)C(=O)O` the Potency was “inactive”. For `Cc1ccc(S(=O)(=O)O)cc1C`, the Potency was “inactive”. For `Brc1nc2ccccc2s1`, the Potency was “inactive”. With `Oc1ccc(C(c2ccc(O)cc2)C(Cl)(Cl)Cl)cc1` the Potency was “inactive”. In the case of `CCCCCCC(C)O` (stereo not given), the Potency was “inactive”. In the case of `c1ccc2c(c1)ccc1cc3c(ccc4ccccc43)cc12`, the Potency was “inactive”. For `COC(=O)c1ccc(C)cc1`, the Potency was “inactive”. In the case of `CCCCCC=O`, the Potency was “inactive”. For `O=C(O)c1cc(=O)[nH]c(=O)[nH]1`, the Potency was “inactive”. With `CCc1cccc2c3c([nH]c12)C(CC)(CC(=O)O)OCC3` (stereo not given) the Potency was “inactive”. For `C=CC(=O)OCCCC`, the Potency was “inactive”. With `C=CCOC(=O)C(=C)C` the Potency was “inactive”. With `CC(=O)O[C@]1(C(C)=O)CC[C@H]2[C@@H]3C=C(C)C4=CC(=O)CC[C@]4(C)[C@H]3CC[C@@]21C` the Potency was “inactive”. With `Cc1cccc(Nc2ccccc2C(=O)O)c1C` the Potency was “inactive”. In the case of `O=C(O)CCCC(=O)O`, the Potency was “inactive”. For `CN(C)C`, the Potency was “inactive”. With `C1CN(SSN2CCOCC2)CCO1` the Potency was “inactive”. For `C=CN1CCCC1=O`, the Potency was “inactive”. For `CCCOCCO`, the Potency was “inactive”. With `C=C[C@@]1(C)CC(=O)[C@]2(O)[C@@]3(C)[C@@H](O)CCC(C)(C)[C@@H]3[C@H](O)[C@H](OC(C)=O)[C@@]2(C)O1` the Potency was “inactive”. For `IC(I)I`, the Potency was “inactive”. In the case of `c1ccc2c(c1)ccc1ncccc12`, the Potency was “inactive”. With `Nc1ccc(N)c(Cl)c1` the Potency was “inactive”. With `CC(=O)O[C@]1(C(C)=O)CC[C@H]2[C@@H]3C=C(Cl)C4=CC(=O)CC[C@]4(C)[C@H]3CC[C@@]21C` the Potency was “inactive”. With `Cc1ccc(C(C)(C)C)cc1` the Potency was “inactive”. In the case of `CC(=O)Oc1c(C)c(C)c2c(c1C)CC[C@@](C)(CCC[C@H](C)CCC[C@H](C)CCCC(C)C)O2`, the Potency was “inactive”.
